Bioassay records (PubChem)
Pf growth 96h: Primary qHTS for delayed death inhibitors of the malarial parasite plastid, 96 hour incubation; Potency, µM (top dose mostly 28.7 µM), inactives show at the top dose activity change, negative = inhibition, usual class: inhibitors; actives 6.9% (n = 320,000); P. falciparum luciferase reporter growth, 96 h; further: potency means the concentration at half of the fitted maximal effect; on the % scale 0 is the no-effect control and ±100 the full control effect
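96 h incubation, 37 C, 5% CO2, of luciferase-reporter P. falciparum-infected RBCs (2% hematocrit, 0.05% parasitemia final) with test compounds; endpoint luminescence.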
Cycloheximide cs: Cycloheximide Counterscreen for Small Molecule Inhibitors of Shiga Toxin; cell reporter, cycloheximide protein synthesis inhibition counterscreen; max response, %; actives 12% (n = 300,000); AID 2314, 2010; in the data active means max response mostly above about 13%, no sharp cut-off; inactive means mostly below about 14%; further: read at 38.3 µM for the half of the compounds with a filed dose; 0% is about no effect
Pf growth 48h: Primary qHTS for delayed death inhibitors of the malarial parasite plastid, 48 hour incubation; P. falciparum luciferase growth in erythrocytes, 48 h; Potency, µM (series often up to 28.7 µM), without a hit: at the top dose activity change, negative = inhibition, hits mostly inhibitors; actives 5.9% (n = 310,000); AID 504832, 2011; further: potency means the concentration at half of the fitted maximal effect; on the % scale 0 is the no-effect control and ±100 the full control effect
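Compounds are pin-transferred into medium, infected erythrocytes (2% hematocrit, 0.1% parasitemia final) are added, and plates sit one parasite generation at 37 C in 5% CO2. Detection reagent is then added and luminescence measured.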
MARV entry inh: qHTS for inhibitors of binding or entry into cells for Marburg Virus; actives 1.8% (n = 300,000); Potency, µM (top dose mostly 37.8 µM), for the others: at the highest dose activity change, negative = inhibition, most hits filed as inhibitors; Marburg virus pseudotyped entry inhibition, cell reporter; calls by dose curve; tested in HEK293 cells; further: potency means the concentration at half of the fitted maximal effect; on the % scale 0 is the no-effect control and ±100 the full control effect
LASV entry inh: qHTS for Inhibitors of binding or entry into cells for Lassa Virus; Lassa virus pseudotype entry inhibition, cell reporter; Potency, µM (titrated, usually from 37.9 µM), inactives show at the highest dose activity change, negative = inhibition, usual class: inhibitors; actives 1.2% (n = 300,000); AID 540256, 2011; calls by dose curve; tested in HEK293 cells; further: potency means the concentration at half of the fitted maximal effect; on the % scale 0 is the no-effect control and ±100 the full control effect; nearly all actives have a fitted effect of over 50% in size
Shiga toxin inh: A qHTS for Small Molecule Inhibitors of Shiga Toxin; Vero cells, Shiga toxin protein synthesis inhibition reporter; inhibition, % at 38.7 µM; actives 9.2% (n = 290,000); AID 2315, 2010; in the data active means inhibition mostly above about 28%, no sharp cut-off; inactive means mostly below about 43%; further: 0% is about no effect
* marks the source's active call; other numbers are inactive results; i = inactive; ? = inconclusive; / = no result shown; + = active, no number; [ ] = remark or other dose. The list is not random: actives were taken first. Their share in the collection is about 19%. Unless noted, the call rests on the fitted dose curve; in most records, active means well fitted inhibition curve with a large enough effect; inconclusive means small, poorly fitted or top-dose-only effect, or another doubt; inactive means no such curve, though single readings can be large or run the other way.

SMILES | Pf growth 96h | Cycloheximide cs | Pf growth 48h | MARV entry inh | LASV entry inh | Shiga toxin inh
Cc1ccc(NC(=O)COC(=O)Cn2nc(C)c([N+](=O)[O-])c2C)c([N+](=O)[O-])c1 | 50.0% | 28.0* | 14.3% | ? | 6.4% | 45.4
CCOc1ccc(CC(=O)Nc2ccc(-c3ccc4nnc(C)n4n3)cc2)cc1 | -11.8% | -2.2 | -14.4% | -15.5%[46.1 µM] | -16.2%[46.1 µM] | -10.4
Clc1ccccc1CN1CCC(Cc2ccccc2)CC1 | 11.7% | 4.5 | 8.1% | ? | -4.2% | 8.6
CC(=O)Nc1ccc(NC(=O)c2c(C)nn(Cc3ccccc3Cl)c2C)cc1 | -17.1% | -3.6 | -7.8% | ? | -4.6%[46.1 µM] | -5.8
N#Cc1c(-c2ccccc2)ccnc1N1CCOCC1 | 3.6% | 11.5 | -16.8% | 1.1%[46.1 µM] | 2.3% | 29.8
N#C/C(=C\c1c[nH]c2ccccc12)C(=O)NCC1CCCO1 (centres undefined) | 50.8% | 30.6* | 41.9% | ? | -29.3%[46.1 µM] | 53.7*
CN1C2CCC1CC(NC(=O)CSc1ccc(Cl)cc1)C2 (centres undefined) | -1.3% | 19.4 | 3.7% | / | / | 27.8
CCC(=O)N(CCc1ccccc1)Cc1cc2cc(OC)ccc2[nH]c1=O | -7.8% | -5.1 | 2.08µM* | / | / | 0.4
CC(=O)N[C@@H]1c2c(ccc3ccccc23)OC[C@@H]1COC(C)=O | 6.4% | -9.3 | i | 11.8%[46.1 µM] | -5.3%[46.1 µM] | 8.3
Cn1cnc2cc(NCc3ccccc3O)ccc21 | ? | 61.1* | 70.9% | / | / | 113.7*
COc1ccc(C)cc1NC(=O)c1cccc(-c2ccc(OC(C)=O)cc2)c1 | -22.9% | 1.2 | -20.8% | ? | -17.4% | -10.3
Cc1ccc(CNC(=O)c2sc3ccc(S(=O)(=O)N4CCCCC4)cc3c2N)cc1 | ? | -3.9 | -9.4% | 0.4% | / | 21.0
CC(=O)NS(=O)(=O)c1ccc(N)cc1 | -13.4% | -2.2 | -4.0% | -4.9% | -7.9% | -12.6
CN1CCN(C(=O)c2ccc(CSc3ccc(Cl)cc3)cc2)CC1 | 4.1% | -3.6 | 8.9% | ? | 8.5% | -6.2
COc1cc(NC(=O)CN2C(=O)NC(C)(c3ccccc3)C2=O)c(C)cc1[N+](=O)[O-] (centres undefined) | 11.7µM* | -4.9 | ? | -3.0% | 4.2% | -10.7
CC(C)(C)n1ncc2c(=O)n(CC(=O)NCc3ccco3)cnc21 | 12.5% | 45.9* | 291.5% | ? | -18.6% | 67.0*
COc1ccc(C(=O)OCC(=O)NC2CCCC2)c(OC)c1OC | 18.0% | -5.5 | 35.1% | 22.8%[46.1 µM] | 20.1%[46.1 µM] | -9.1
CC1(O)CCN2C(=O)CCc3cccc1c32 (centres undefined) | ? | / | -13.6% | / | / | /
Cc1cccc(C)c1OCc1cc(C(=O)N2CCN(C3CCCC3)CC2)no1 | 7.9% | 34.7* | 19.7% | -9.2% | -24.7% | 64.3*
Nc1nc(NCc2c(F)cccc2Cl)nn1-c1ccccc1 | / | 25.1* | 26.6% | 0.5%[46.1 µM] | 8.6% | 55.9*
COc1cc2cnc(Cl)nc2cc1OC | 46.2% | -0.8 | 37.8% | ? | -1.0% | 6.7
Cc1c(Cl)cccc1NC(=S)N(CCCN1CCOCC1)Cc1ccco1 | 1.3% | -0.8 | ? | ? | -6.8%[46.1 µM] | 28.7
CNc1ccccc1-n1ccc(-c2ccccc2)n1 | / | 35.6* | 39.0% | 19.3%[46.1 µM] | ? | 86.5*
O=C(CSc1ccccn1)Nc1ccc(NC(=O)CSc2ccccn2)cc1 | -3.4% | 0.5 | -11.1% | / | / | -6.0
Cc1ccccc1OCCN1CCCC1 | -3.3% | -0.6 | 2.9% | / | / | -5.7
SMILES | Pf growth 96h | Cycloheximide cs | Pf growth 48h | MARV entry inh | LASV entry inh | Shiga toxin inh
O=C(Cn1cnc2c(nnn2Cc2ccc(F)cc2)c1=O)NCc1ccccc1 | -26.1% | -2.3 | 9.28µM* | / | / | -7.4
Cc1ccc2nc(NC(=O)CN(C)S(=O)(=O)c3ccc(Br)s3)sc2c1 | 9.28µM* | 26.1* | / | ? | ? | 32.2
COc1ccc2[nH]c(=O)c(CN(CC3CCCO3)C(=S)Nc3cccc(C)c3)cc2c1 (centres undefined) | 24.9% | -0.6 | ? | 1.0%[46.1 µM] | / | -8.0
CCN(CC)CCOC(=O)c1c(C)oc2ccc(OC)cc12 | -24.3% | 17.3 | 13.0% | ? | 5.0% | 61.4*
COc1ccc(NC(C)=O)cc1NC(=O)CCn1c(=O)sc2ccccc21 | 33.7% | -0.8 | 19.3% | 15.3% | 17.4% | 6.9
CCOc1ccc(C(=S)N2CCCC2)cc1 | ? | 13.9* | 6.4% | 4.4% | 19.4% | 87.7*
CSc1ccccc1C(=O)NCCSc1ccccc1 | / | 28.7* | 19.1% | ? | 22.4% | 26.8
COc1cccc(C2=NO[C@@H]3C(=O)N(Cc4ccccc4)C(=O)[C@H]23)c1OC | -4.3% | 4.1 | 15.1% | ? | 5.1% | 27.3
CCN(CC)CCN1C(=O)C(O)=C(C(=O)c2cccs2)[C@@H]1c1ccccn1 | / | / | / | 14.4% | / | /
CC(=O)Cn1c(N2CCC(Cc3ccccc3)CC2)nc2c1c(=O)[nH]c(=O)n2C | ? | -5.5 | 1.6% | 5.2%[46.1 µM] | -22.4% | 10.0
CCN(CCCNC(=O)C1c2ccccc2C(=O)N(CCOC)C1c1ccc(F)cc1)Cc1ccccc1 (centres undefined) | -19.9% | 1.1 | -29.6% | ? | 0.9% | -27.8
O=C(c1ccncc1)N(Cc1cc2ccccc2[nH]c1=O)C1CCCCC1 | 0.0% | -3.8 | -12.9% | ? | ? | -2.0
Cc1cccc(NC(=O)/C(C#N)=C/c2ccc(Cl)cc2)n1 | 26.9% | 1.2 | 0.9% | / | / | 12.5
CCc1ccc(NC(=O)CSc2ccc(-c3ccco3)nn2)cc1 | 32.2% | 17.5* | 1.9% | -10.2% | -7.4% | 23.6
CCn1c(=O)c(C(=O)Nc2ccccc2C)c(O)c2ccccc21 | ? | 16.0 | 13.7% | 28.5% | 3.9% | +
CN1CCN(c2nc3c(c(=O)[nH]c(=O)n3C)n2CCCSc2nnnn2-c2ccccc2)CC1 | 9.28µM* | 6.1 | ? | 10.9% | 1.7% | 10.2
O=c1c(Cl)c(NCCO)cnn1-c1cccc(Cl)c1 | 61.9% | 22.7* | 39.4% | 6.8%[46.1 µM] | ? | 50.7*
O=C(Nc1cc(S(=O)(=O)N2CCCCC2)ccc1Oc1ccccc1)C1=COCCO1 | 10.4µM* | -2.0 | 10.4µM* | / | / | 5.1
CCCCCc1c(C)nc(N2CCOCC2)[nH]c1=O | 8.28µM* | -0.4 | -19.9% | 16.3% | 6.1% | -8.6
COc1ccc2c(Cl)c(C(=O)NC3CCS(=O)(=O)C3)sc2c1 (centres undefined) | -5.2% | 20.4* | -2.2% | 19.9% | 14.2% | 35.9*
COc1ccc(S(=O)(=O)N2c3ccccc3OCC2C(C)(C)C)cc1 (centres undefined) | 14.7µM* | 7.0 | 11.7µM* | 0.3%[46.1 µM] | 3.6%[46.1 µM] | 16.7
O=C(NCC(c1cccnc1)N1CCOCC1)NC1CCCCC1 (centres undefined) | ? | -0.8 | 34.1% | -1.7%[46.1 µM] | 6.3%[46.1 µM] | -12.5
